Here are results for 20 molecules from PubChem BioAssay.

Values without a mark were called inactive. For some of these results: Results with a measured potency or affinity are listed apart. The source made the active and inactive calls. Unless noted, the rule behind the calls is not given here.

Assay [1] in a line: antimalarial activity against Dd2 strain (AID 2302;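 active = growth inhibition above 50% at the single 2 µM test dose, taken to imply half-maximal potency below 2 µM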;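 note: 0% = DMSO untreated growth and 100% = chloroquine plus artemisinin killed control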). The settings on record: P. falciparum Dd2 in RBCs, LDH growth readout, 72 h; at 2 µM; active compounds read high.
The nature of assay [2]: HepG2 cytotoxicity, primary screen, cytotoxicity control for P. falciparum antimalarial project, cell-based, ATP luminescence (AID 2303;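 active = inhibition above 50%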;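 note: 0% = DMSO wells and 100% = digitonin-killed cells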). The settings on record: HepG2 viability, 24-48 h, at 10 µM, active compounds read high.
Assay [3] addresses L-lactate dehydrogenase (Plasmodium falciparum (isolate CDC / Honduras)) (UniProt Q27743). Nature of the assay: PfLDH activity inhibition – cell lysate, 3D7 strain, counter-screen for P. falciparum growth inhibition project (AID 2304).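 Note: 0% = vehicle and 100% = reference inhibitor.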 The settings on record: P. falciparum 3D7 crude extract, LDH APAD/NBT absorbance; at 2 µM; active compounds read high. For orientation: Counterscreens check selectivity or assay interference.

The nature of assay [4]: inhibition of 3D7 malaria parasite growth – strain 3D7 (AID 2306).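 Note: 0% = DMSO wells and 100% = chloroquine plus artemisinin control wells.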 The settings on record: P. falciparum 3D7 erythrocytic growth, LDH absorbance, 72 h; at 2 µM; active compounds read high.
Assay [5] has as its target Calcium-dependent protein kinase 1 (Plasmodium falciparum (isolate 3D7)) (UniProt P62344). Put plainly: PfCDPK1 kinase inhibitors, biochemical, TCAMS library (AID 1159585; cut-off not given, nearly all actives have IC50 up to about 0.98 µM;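 note: inhibitors leave more ATP so luminescence rises with inhibition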). The settings on record: recombinant PfCDPK1, Kinase-Glo ATP depletion luminescence.
In assay [6] the target is Plasmodium falciparum protein kinase 6 (PK6, PF3D7_1337100) (UniProt Q8IDW1). Put plainly: PfPK6 kinase inhibitors, biochemical, TCAMS library (AID 1159586). The following applies: recombinant PfPK6, Kinase-Glo ATP depletion luminescence. Background: Kinase-Glo reads ATP consumption through a luciferase reaction.
The target of assay [7] is Protein kinase 7 (PK7), Plasmodium falciparum 3D7 (PF3D7_0213400) (UniProt Q7YTF7). Nature of the assay: inhibition of Plasmodium PK7 catalytic activity – biochemical, TCAMS antimalarial set, Kinase-Glo luminescence (AID 1159587). The settings on record: recombinant PfPK7, Kinase-Glo ATP depletion luminescence.
In assay [8] the target is Calcium-dependent protein kinase 4 (Plasmodium falciparum (isolate 3D7)) (UniProt Q8IBS5). Nature of the assay: PfCDPK4 kinase inhibitors, biochemical, TCAMS library (AID 1159588; cut-off not given, nearly all actives have IC50 up to about 0.91 µM). The following applies: recombinant PfCDPK4, Kinase-Glo ATP depletion luminescence.
Calcium-dependent protein kinase 4 (Plasmodium falciparum (isolate 3D7)), sequence (Q8IBS5 whole entry, looked up): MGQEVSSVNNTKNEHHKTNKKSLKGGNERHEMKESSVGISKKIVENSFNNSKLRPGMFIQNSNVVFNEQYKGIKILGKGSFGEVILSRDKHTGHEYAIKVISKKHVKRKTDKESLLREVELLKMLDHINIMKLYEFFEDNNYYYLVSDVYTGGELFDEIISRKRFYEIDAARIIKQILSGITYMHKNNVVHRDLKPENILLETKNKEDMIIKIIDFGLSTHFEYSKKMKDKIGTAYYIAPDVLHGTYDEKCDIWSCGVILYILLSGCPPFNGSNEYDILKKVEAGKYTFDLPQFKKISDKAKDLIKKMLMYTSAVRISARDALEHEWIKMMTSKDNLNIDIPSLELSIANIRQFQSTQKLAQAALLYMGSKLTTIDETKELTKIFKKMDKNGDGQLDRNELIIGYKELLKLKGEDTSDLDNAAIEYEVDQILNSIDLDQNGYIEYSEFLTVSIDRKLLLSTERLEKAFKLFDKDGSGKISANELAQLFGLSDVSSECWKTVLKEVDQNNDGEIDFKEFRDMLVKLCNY

Protein kinase 7 (PK7), Plasmodium falciparum 3D7 (PF3D7_0213400), sequence (Q7YTF7 1-343): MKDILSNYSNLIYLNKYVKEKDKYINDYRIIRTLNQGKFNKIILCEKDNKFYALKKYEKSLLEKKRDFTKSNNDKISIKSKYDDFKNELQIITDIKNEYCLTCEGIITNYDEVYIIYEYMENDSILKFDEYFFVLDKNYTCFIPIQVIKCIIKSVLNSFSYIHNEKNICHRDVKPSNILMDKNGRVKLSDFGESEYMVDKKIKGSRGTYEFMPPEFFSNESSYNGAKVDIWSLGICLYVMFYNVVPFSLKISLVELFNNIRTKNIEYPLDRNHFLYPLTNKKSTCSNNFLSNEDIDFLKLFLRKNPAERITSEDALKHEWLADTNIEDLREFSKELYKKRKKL
Calcium-dependent protein kinase 1 (Plasmodium falciparum (isolate 3D7)), sequence (P62344 whole entry, looked up): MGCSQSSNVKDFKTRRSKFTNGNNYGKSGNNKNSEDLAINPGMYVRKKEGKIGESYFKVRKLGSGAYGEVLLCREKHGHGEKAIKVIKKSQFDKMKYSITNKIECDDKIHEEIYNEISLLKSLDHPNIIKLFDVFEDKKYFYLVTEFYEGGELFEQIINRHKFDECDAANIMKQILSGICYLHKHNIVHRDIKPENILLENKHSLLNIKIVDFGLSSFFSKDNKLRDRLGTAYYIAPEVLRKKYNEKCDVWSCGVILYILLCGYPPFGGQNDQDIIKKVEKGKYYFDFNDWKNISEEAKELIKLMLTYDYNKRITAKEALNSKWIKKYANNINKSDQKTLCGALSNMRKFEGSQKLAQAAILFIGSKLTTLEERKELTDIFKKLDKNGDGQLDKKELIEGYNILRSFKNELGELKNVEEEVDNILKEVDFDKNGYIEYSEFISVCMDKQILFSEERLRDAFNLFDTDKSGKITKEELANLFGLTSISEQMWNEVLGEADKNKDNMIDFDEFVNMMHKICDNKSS
L-lactate dehydrogenase (Plasmodium falciparum (isolate CDC / Honduras)), sequence (Q27743 whole entry, looked up): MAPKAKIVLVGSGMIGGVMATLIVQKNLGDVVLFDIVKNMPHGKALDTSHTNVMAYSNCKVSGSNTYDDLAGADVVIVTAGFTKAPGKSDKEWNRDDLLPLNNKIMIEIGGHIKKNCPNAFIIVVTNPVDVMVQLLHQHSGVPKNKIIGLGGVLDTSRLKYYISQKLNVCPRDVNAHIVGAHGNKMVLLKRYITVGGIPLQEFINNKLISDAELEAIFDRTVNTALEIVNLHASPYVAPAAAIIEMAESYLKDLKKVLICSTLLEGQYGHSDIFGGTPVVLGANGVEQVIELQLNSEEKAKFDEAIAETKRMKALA
Plasmodium falciparum protein kinase 6 (PK6, PF3D7_1337100), sequence (Q8IDW1 1-305): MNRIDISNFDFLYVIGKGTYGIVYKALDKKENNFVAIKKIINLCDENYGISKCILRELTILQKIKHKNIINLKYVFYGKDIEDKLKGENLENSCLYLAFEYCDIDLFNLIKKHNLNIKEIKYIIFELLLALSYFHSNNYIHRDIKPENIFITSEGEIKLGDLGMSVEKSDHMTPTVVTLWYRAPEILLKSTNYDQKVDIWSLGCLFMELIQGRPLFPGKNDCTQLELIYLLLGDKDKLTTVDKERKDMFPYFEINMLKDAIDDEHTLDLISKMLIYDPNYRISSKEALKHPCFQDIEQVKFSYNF

As usually defined, the inhibition is the change of the read-out against control, counted positive when it falls. Turning to `CC(C)CNC(=O)c1cncc(-c2ccc(CNCCCc3ccccc3)cc2)c1`, the results for the growth inhibition in assay [1] and in assay [4] were 73% (active) and 101% (active), respectively. In addition, the inhibition is 28% in assay [2] and -6% in assay [3]. For the same molecule, the outcome in assay [5], in assay [6], in assay [7] and in assay [8] was inactive.

With `CCCCCCCN1CC[C@@H](CCC(O)c2ccnc3ccc(OC)cc23)[C@@H](CC)C1` (stereo not given in full), the growth inhibition in assay [1] was 93% (active); in assay [4], 97% (active). The inhibition is 34% in assay [2] and -1% in assay [3]. Besides, the result in assay [5], in assay [6], in assay [7] and in assay [8] was inactive.

As to `CCS(=O)(=O)Nc1ccc2[nH]cc(C3CCN(CCC4CCN(C(=O)/C=C/c5ccc(Cl)c(Cl)c5)CC4)CC3)c2c1`, the growth inhibition was 94% (active) in assay [1] and 99% (active) in assay [4]. Also, the inhibition in assay [2] is 34%; in assay [3], -2%. Moreover, the outcome in assay [5], in assay [6], in assay [7] and in assay [8] was inactive.

On to `CC(C)c1ccc(NC(=O)c2ccc(C(=O)NCC3CCN(CC4CCCCC4)CC3)cc2)cc1`, for which the growth inhibition in assay [1] was 18%; in assay [4], 92% (active). The inhibition in assay [2] was 26%; in assay [3], -3%. In addition, the result in assay [5], in assay [6], in assay [7] and in assay [8] was inactive.

`OCC1CCN(Cc2ccc(-c3cccc(-c4nc5ccc(C(F)(F)F)cc5[nH]4)c3)cc2)CC1`: the results for the growth inhibition in assay [1] and in assay [4] were 73% (active) and 99% (active), respectively. Moreover, the inhibition in assay [2] was 19%; in assay [3] it was -4%. Further, the result in assay [5], in assay [6], in assay [7] and in assay [8] was inactive.

For the molecule `CCN(CC)CCCC(C)Nc1c(-c2ccc(C)cc2)cnc2ccccc12` (stereo not given), the growth inhibition in assay [1] is 65% (active); in assay [4], 85% (active). Also, the inhibition is 8% in assay [2] and 1% in assay [3]. Also, the result in assay [5], in assay [6], in assay [7] and in assay [8] was inactive.

In the case of `CC1CN(Cc2ccc(-c3ccc(-c4nc5ccc(F)cc5[nH]4)s3)cc2)CC(C)O1` (stereo not given), the growth inhibition was 89% (active) in assay [1] and 88% (active) in assay [4]. For the same molecule, the inhibition is 35% in assay [2] and -10% in assay [3]. The outcome in assay [5], in assay [6], in assay [7] and in assay [8] was inactive.

As to `CN(C)c1ccc(-c2ccc(C(=O)NC3CCN(Cc4cccc(C(F)(F)F)c4)CC3)s2)cc1`, the growth inhibition in assay [1] is 77% (active); in assay [4] it was 96% (active). Besides, the inhibition was 35% in assay [2] and 0% in assay [3]. The result in assay [5], in assay [6], in assay [7] and in assay [8] was inactive.

For the molecule `CC(C)N1CCC(NC(=O)N2CCCN(c3ncnc4cc(-c5ccccc5)sc34)CC2)CC1`, the values for the growth inhibition in assay [1] and in assay [4] were 11% and 87% (active), respectively. Further, the inhibition in assay [2] was 31%; in assay [3] it was -4%. The outcome in assay [5], in assay [6], in assay [7] and in assay [8] was inactive.

With `CCN(CC)CCN(Cc1ccc(-c2ccc(C(F)(F)F)cc2)cc1)C(=O)Cn1c(/C=C/c2ccco2)nc(=O)c2ccccc21`, the figures for the growth inhibition in assay [1] and in assay [4] were 86% (active) and 94% (active), respectively. Moreover, the inhibition was 28% in assay [2] and -2% in assay [3]. Moreover, the result in assay [5], in assay [6], in assay [7] and in assay [8] was inactive.

On to `COc1ccc2nccc(N3CCC(CCNCc4ccc5c(n4)NC(=O)CO5)CC3)c2n1`, for which the growth inhibition in assay [1] is 72% (active); in assay [4], 101% (active). Besides, the inhibition in assay [2] is 19%; in assay [3] it was -7%. The result in assay [5], in assay [6], in assay [7] and in assay [8] was inactive.

In the case of `Cc1nc2ccc(F)cc2n1C1CCN(C(=O)Cc2ccc(F)c(F)c2)CC1`, the growth inhibition was 99% (active) in assay [1] and 100% (active) in assay [4]. In addition, the inhibition in assay [2] is 2%; in assay [3], 0%. Moreover, the result in assay [5], in assay [6], in assay [7] and in assay [8] was inactive.

Take `CC(C)(C)c1nn(-c2ccccc2)c2[nH]c(=O)c(CNC3CCCC3)cc12`: the growth inhibition in assay [1] was 70% (active); in assay [4] it was 100% (active). For the same molecule, the inhibition in assay [2] was 7%; in assay [3], 5%. Also, the outcome in assay [5], in assay [6], in assay [7] and in assay [8] was inactive.

`COc1ccc2nccc(NN=Cc3ccccc3)c2c1`: the figures for the growth inhibition in assay [1] and in assay [4] were 99% (active) and 101% (active), respectively. Moreover, the inhibition in assay [2] was -2%; in assay [3], -1%. Besides, the outcome in assay [5], in assay [6], in assay [7] and in assay [8] was inactive.

Turning to `COc1cc(NC(=O)CCCN2CCN(c3cccc(Cl)c3Cl)CC2)ccc1N1CCN(C(C)C)CC1`, the growth inhibition in assay [1] is 59% (active); in assay [4] it was 99% (active). The inhibition in assay [2] is 31%; in assay [3], 4%. In addition, the outcome in assay [5], in assay [6], in assay [7] and in assay [8] was inactive.

As for `Cc1cccc2[nH]c(-c3ccc(-c4cccc(CNCCNC(=O)c5ccnn5C)c4)cc3)nc12`, the growth inhibition in assay [1] is 92% (active); in assay [4], 100% (active). In addition, the results for the inhibition in assay [2] and in assay [3] were 17% and -4%, respectively. The outcome in assay [5], in assay [6], in assay [7] and in assay [8] was inactive.

On to `CC1CCCN(C(=O)c2cc(-c3ccccn3)nc3c(Cl)cccc23)C1` (stereo not given), for which the growth inhibition was 9% in assay [1] and 86% (active) in assay [4]. Further, the inhibition in assay [2] was 2%; in assay [3], -5%. Further, the outcome in assay [5], in assay [6], in assay [7] and in assay [8] was inactive.

On to `Cc1cc(Nc2ccccc2)nc(Nc2ccccc2C)n1`, for which the results for the growth inhibition in assay [1] and in assay [4] were 27% and 85% (active), respectively. For the same molecule, the inhibition in assay [2] is 8%; in assay [3], 5%. In addition, the result in assay [5], in assay [6], in assay [7] and in assay [8] was inactive.

Regarding `c1ccc2c(c1)ncn2-c1ccnc(Nc2ccncc2)n1`, the growth inhibition in assay [1] is 80% (active); in assay [4], 89% (active). In addition, the results for the inhibition in assay [2] and in assay [3] were 0% and -3%, respectively. The outcome in assay [5], in assay [6], in assay [7] and in assay [8] was inactive.

For the molecule `COC(=O)c1cccc(CNCc2cccc(-c3ccc(-c4nc5c(C)cccc5[nH]4)s3)c2)c1`, the values for the growth inhibition in assay [1] and in assay [4] were 65% (active) and 103% (active), respectively. For the same molecule, the inhibition is -4% in assay [2] and 1% in assay [3]. Moreover, the outcome in assay [5], in assay [6], in assay [7] and in assay [8] was inactive.
